Drawing on PubChem BioAssay (Tox21), this text covers Potency and outcome for nine molecules.

Inconclusive results are not listed. Activity calls are given as the source filed them. Unless noted, the call rests on the fitted dose curve; in most records, active means well fitted curve in the direction sought with a large enough effect in the repeat runs; inconclusive means weak or mixed curves; inactive means no such curve, though single readings can be large; an effect the other way counts as inactive or inconclusive.

Assay [1] can be described thus: qHTS assay to identify small molecule antagonists of the androgen receptor (AR) signaling pathway using the MDA cell line in the presence of 0.5 nM R1881 - cell viability counter screen (AID 1259242). Further: nearly all actives have a fitted effect of over 45% in size. In a few lines: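 MDA-kb2 cells (human breast carcinoma, stably carrying MMTV-luciferase reporter) were exposed to compounds with 0.5 nM R1881 (final) for 16 hr at 37C, 0% CO2; viability then read as live-cell protease fluorescence (CellTiter-Fluor, 30 min) in the same wells.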
On the technique in general: Quantitative high-throughput screening tests each substance at several concentrations.

For assay [2], the target named is Estrogen receptor (Homo sapiens) (UniProt P03372). Kind of assay: qHTS assay to identify small molecule antagonists of the estrogen receptor alpha (ER-alpha) signaling pathway using the BG1 cell line in the presence of 0.1 nM 17-beta-estradiol (AID 1259244). Further: nearly all actives have a fitted effect of over 50% in size. In a few lines:
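VM7Luc4E2 cells (endogenous full-length ER-alpha, stable 4xERE-luciferase) were grown 5 days in phenol red-free medium with charcoal-stripped FBS, then exposed 22 h at 37C to compounds plus 0.1 nM (final) 17beta-estradiol; ONE-Glo luminescence read-out.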

Assay [3] is described as follows: qHTS assay to identify small molecule HDAC inhibitors (AID 1259364). Further: top concentration of the series differs between compounds; nearly all actives have a fitted effect of over 45% in size. In a few lines:
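Wild-type HCT-116 cells were plated overnight, exposed to compounds for 2 h at 37 °C, then given HDAC-Glo class I/II luminogenic reagent for 30 min at room temperature before luminescence was read.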

Assay [4] in a line: qHTS assay to identify small molecule HDAC inhibitors - cell viability counter screen (AID 1259365). Further: series mostly up to about 92 µM; nearly all actives have a fitted effect of over 50% in size. In a few lines: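 CellTiter-Glo luminescence (30 min, room temperature) reported viability after a 2 h compound exposure at 37 C. Cells: wild-type HCT-116, 1,500 per well, seeded the night before.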
Assay [5] is described as follows: qHTS assay to identify small molecule agonists of the sonic hedgehog signaling (Shh) pathway - cell viability counter screen (AID 1259366). Further: nearly all actives have a fitted effect of over 50% in size. A digest of the protocol:
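Cytotoxicity counter screen: CellTiter-Fluor reagent added after 23 h compound exposure, then 1 h at 37C and fluorescence read. Cells were 3T3 Gli1-Luc, seeded 2,000 per well and dosed 4 h post-plating.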

Assay [6] is described as follows: qHTS assay to identify small molecule antagonists of the sonic hedgehog signaling (Shh) pathway - cell viability counter screen (AID 1259367). Further: nearly all actives have a fitted effect of over 55% in size. In a few lines:
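Cells: 3T3 Gli1-Luc, 2,000/well, 4 hr pre-incubation. Compounds in DMSO, then conditioned medium. Incubation 24 hr, 37C, 5% CO2. CellTiter-Fluor at 23 hr, 1 hr, fluorescence.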

The nature of assay [7]: qHTS assay to identify small molecule agonists of the sonic hedgehog signaling (Shh) pathway (AID 1259368; calls by dose curve; further: nearly all actives have a fitted effect of over 15% in size; further: potency means the concentration at half of the fitted maximal effect). A digest of the protocol:
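NIH/3T3-derived 3T3Gli1-Luc cells carrying a stably integrated Gli1 response element–firefly luciferase reporter were plated, left 4 hr at 37 C, then given compounds in DMSO for 24 hr. Luminescence was read 30 min after adding luciferase reagent.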

Assay [8] has as its target Estrogen receptor beta (Homo sapiens) (UniProt Q92731). Kind of assay: qHTS assay to identify small molecule agonists of the estrogen receptor beta (ER-beta) signaling pathway (AID 1259377; active means well fitted activation curve with a large enough effect in the signal ratio in the repeat runs, not every such curve was filed as active; the % refers to the signal ratio). A digest of the protocol: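 Ratiometric beta-lactamase FRET read-out came after 2 h substrate loading at room temperature. It followed 16 h compound treatment at 37C of GripTite HEK293T cells carrying a UAS-bla reporter, plated in 2% charcoal-stripped FBS medium.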

Assay [9] shares this target. Kind of assay: qHTS assay to identify small molecule antagonists of the estrogen receptor beta (ER-beta) signaling pathway (AID 1259378; active means well fitted inhibition curve with a large enough effect in the signal ratio in the repeat runs, not every such curve was filed as active; the % refers to the signal ratio; further: potency means the concentration at half of the fitted maximal effect). A digest of the protocol: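 Antagonist mode: compounds added to beta-lactamase reporter HEK293T ER-beta-UAS cells stimulated with E2 (1nM final), 16 hr at 37C. LiveBLAzer B/G FRET substrate, 2 hours room temperature, fluorescence read-out.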

Assay [10] in a line: qHTS assay to identify small molecule agonists of the androgen receptor (AR) signaling pathway in the presence of an antagonist - cell viability counter screen (AID 1259379). Further: series mostly up to about 92 µM; nearly all actives have a fitted effect of over 25% in size. In a few lines: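 MDA-kb2 human breast carcinoma cells (stable MMTV-luciferase, AR/GR responsive) were seeded 3,000 cells/well, pre-incubated 5 hr at 37C without CO2, then given 3.0uM nilutamide and compounds at 15 concentrations for 16 hr. Viability was read by CellTiter-Fluor fluorescence.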

Assay [11] is described as follows: qHTS assay to identify small molecule antagonists of the estrogen receptor beta (ER-beta) signaling pathway - cell viability counter screen (AID 1259382). Further: series mostly up to about 92 µM; nearly all actives have a fitted effect of over 55% in size. A digest of the protocol: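 ER-beta-UAS-bla HEK293T cells (2,000/well, 2% charcoal-stripped FBS) were pre-incubated 6 hr at 37C, then given compound plus 1nM final 17-beta-estradiol for 16 hr. Viability was read in the same wells by CellTiter-Glo luminescence after 30 min at room temperature.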

Assay [12] concerns the target Estrogen receptor (Homo sapiens) (UniProt P03372). As to the kind of experiment: qHTS assay to identify small molecule agonists of the estrogen receptor alpha (ER-alpha) signaling pathway in the presence of an antagonist (AID 1259383; calls by dose curve; further: top concentration of the series differs between compounds; nearly all actives have a fitted effect of over 15% in size). A digest of the protocol:
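VM7Luc4E2 cells (endogenous full-length ER-alpha, 4×ERE-luciferase) were precultured 5 days in phenol red-free medium with 10% charcoal-stripped FBS, given 10.0nM ICI-182,780 (final), then treated with compounds at 15 concentrations for 22hr at 37C; luminescence read with ONE-Glo.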

Assay [13] is described as follows: qHTS assay to identify small molecule agonists or antagonists of the thyroid stimulating hormone receptor (TSHR) signaling pathway - wild type cell line counter screen (AID 1259384; calls by dose curve). In a few lines: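 Counter screen in untransfected Hek293: compounds (15-point titration, triplicate) plus phosphodiesterase inhibitor Ro20-1724 added after 18 h plating; 30 min RT. Intracellular cAMP via competitive d2/cryptate immunoassay, 1 h incubation.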

Assay [14] addresses Thyrotropin receptor (Homo sapiens) (UniProt P16473). Kind of assay: qHTS assay to identify small molecule antagonists of the thyroid stimulating hormone receptor (TSHR) signaling pathway (AID 1259385; calls by dose curve; further: nearly all actives have a fitted effect of over 20% in size). In a few lines: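 Antagonist mode: compound-treated TSHR-expressing HEK293 cells were stimulated with 1.5 ng/mL TSH (final) in presence of Ro20-1724 for 30 min at RT. HTRF cAMP detection after 1 h; each compound tested at 15 concentrations, triplicate.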

Assay [15] is described as follows: qHTS assay to identify small molecule agonists of the estrogen receptor beta (ER-beta) signaling pathway - cell viability counter screen (AID 1259380). Further: nearly all actives have a fitted effect of over 30% in size. A digest of the protocol: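 ER-beta-UAS-bla HEK293T cells in medium with 2% charcoal-stripped FBS were preincubated 6 hr at 37C, dosed with compound in DMSO for 16 hr, then after the bla read, CellTiter-Glo was added for 30 min at room temperature; luminescence recorded.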

Assay [16] in a line: qHTS assay to identify small molecule agonists of the estrogen receptor alpha (ER-alpha) signaling pathway in the presence of an antagonist - cell viability counter screen (AID 1259386). Further: series mostly up to about 92 µM; nearly all actives have a fitted effect of over 30% in size. A digest of the protocol: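 VM7Luc4E2 cells (endogenous full-length ER-alpha, 4×ERE-luciferase) were held 5 days in phenol red-free medium with 10% charcoal-stripped FBS, plated, then given 10.0nM ICI-182,780 and compounds at 15 concentrations for 22hr at 37C; viability read by CellTiter-Fluor fluorescence.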

Assay [17] in a line: qHTS assay to identify small molecule antagonists of the sonic hedgehog signaling (Shh) pathway (AID 1259369; calls by dose curve; further: nearly all actives have a fitted effect of over 45% in size). A digest of the protocol: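 NIH/3T3-derived 3T3Gli1-Luc cells with stably integrated Gli1-Luc reporter were preincubated 4hr at 37 C, then given compounds in DMSO plus Shh conditioned medium and incubated 24hr. Firefly luciferase luminescence read after 30min reagent at room temperature.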

Estrogen receptor beta (Homo sapiens), sequence (Q92731 whole entry, looked up): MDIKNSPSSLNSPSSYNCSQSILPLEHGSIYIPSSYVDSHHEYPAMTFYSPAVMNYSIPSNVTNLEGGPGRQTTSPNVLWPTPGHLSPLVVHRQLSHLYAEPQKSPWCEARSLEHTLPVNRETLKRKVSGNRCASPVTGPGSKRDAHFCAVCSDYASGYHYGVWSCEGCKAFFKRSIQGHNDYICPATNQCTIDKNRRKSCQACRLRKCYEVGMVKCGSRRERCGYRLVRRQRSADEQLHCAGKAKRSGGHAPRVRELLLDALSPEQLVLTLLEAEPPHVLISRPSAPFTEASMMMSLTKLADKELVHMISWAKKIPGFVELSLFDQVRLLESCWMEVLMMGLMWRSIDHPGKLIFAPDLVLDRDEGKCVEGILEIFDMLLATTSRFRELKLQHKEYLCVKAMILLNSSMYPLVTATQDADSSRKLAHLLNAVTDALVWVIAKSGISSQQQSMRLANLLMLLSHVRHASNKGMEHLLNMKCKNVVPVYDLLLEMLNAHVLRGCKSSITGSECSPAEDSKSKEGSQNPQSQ
Thyrotropin receptor (Homo sapiens), sequence (P16473 whole entry, looked up): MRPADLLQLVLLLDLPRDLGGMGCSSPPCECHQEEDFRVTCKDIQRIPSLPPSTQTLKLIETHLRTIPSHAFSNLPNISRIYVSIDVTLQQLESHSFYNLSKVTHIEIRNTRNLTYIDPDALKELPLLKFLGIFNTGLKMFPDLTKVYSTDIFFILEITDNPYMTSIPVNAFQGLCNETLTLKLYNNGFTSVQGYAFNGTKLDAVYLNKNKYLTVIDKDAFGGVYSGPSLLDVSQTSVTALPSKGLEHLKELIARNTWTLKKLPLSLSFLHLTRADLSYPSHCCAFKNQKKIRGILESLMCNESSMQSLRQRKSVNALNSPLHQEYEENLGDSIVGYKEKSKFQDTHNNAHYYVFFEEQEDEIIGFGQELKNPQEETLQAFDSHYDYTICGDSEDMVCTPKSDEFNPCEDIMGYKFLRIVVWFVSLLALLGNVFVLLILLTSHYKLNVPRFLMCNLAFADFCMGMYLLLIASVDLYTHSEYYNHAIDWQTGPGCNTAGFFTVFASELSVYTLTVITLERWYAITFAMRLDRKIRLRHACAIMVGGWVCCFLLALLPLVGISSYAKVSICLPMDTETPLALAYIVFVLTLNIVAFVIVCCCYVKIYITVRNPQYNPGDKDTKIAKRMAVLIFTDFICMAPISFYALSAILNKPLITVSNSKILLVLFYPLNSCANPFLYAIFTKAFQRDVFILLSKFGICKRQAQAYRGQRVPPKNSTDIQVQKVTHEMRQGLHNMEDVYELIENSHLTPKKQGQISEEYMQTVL
Estrogen receptor (Homo sapiens), sequence (P03372 whole entry, looked up): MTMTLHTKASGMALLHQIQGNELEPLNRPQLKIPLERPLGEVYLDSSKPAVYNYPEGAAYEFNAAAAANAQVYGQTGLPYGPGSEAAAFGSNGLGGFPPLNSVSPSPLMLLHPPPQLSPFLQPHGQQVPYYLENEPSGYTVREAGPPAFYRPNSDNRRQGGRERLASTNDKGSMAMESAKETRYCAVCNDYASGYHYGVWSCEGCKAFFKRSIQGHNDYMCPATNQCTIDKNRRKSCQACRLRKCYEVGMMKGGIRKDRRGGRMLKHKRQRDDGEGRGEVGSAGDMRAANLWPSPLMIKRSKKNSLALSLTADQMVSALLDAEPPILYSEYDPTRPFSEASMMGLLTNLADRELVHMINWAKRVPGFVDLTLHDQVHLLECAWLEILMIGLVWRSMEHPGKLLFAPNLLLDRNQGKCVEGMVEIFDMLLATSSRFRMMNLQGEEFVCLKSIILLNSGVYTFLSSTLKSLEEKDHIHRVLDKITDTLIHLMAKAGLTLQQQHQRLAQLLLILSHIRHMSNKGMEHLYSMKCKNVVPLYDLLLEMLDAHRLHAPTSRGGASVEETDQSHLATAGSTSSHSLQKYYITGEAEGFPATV

For `CC(=O)[C@H]1CC[C@H]2[C@@H]3CC=C4C[C@@H](O)CC[C@]4(C)[C@H]3CC[C@]12C`, the Potency entry in [1], in assay [2], in assay [3], in assay [5], in [6] and in assay [7] was “inactive” throughout. The Potency entry in [8], in assay [10], in assay [11], in assay [12], in [13] and in assay [14] was “inactive” in each case. In addition, the result in [4] was inactive. For the same molecule, the Potency in [9] was 1.88 µM (active).
Take `Nc1cc(Cl)c(N)c(Cl)c1`: the Potency result in assay [1], in [2], in [3], in [5], in assay [6] and in [7] was “inactive” each time. Moreover, the Potency result in [10], in [15], in assay [11], in assay [12] and in assay [16] was “inactive” in each case. For the same molecule, in assay [4], the molecule was called inactive.
For `CN(C)C`, the Potency entry in assay [1], in [2], in [5], in [6], in assay [7] and in [17] was “inactive” throughout. The Potency entry in assay [8], in [9], in assay [10], in assay [15], in [11] and in [12] was “inactive” throughout. Moreover, the call in [4] was inactive.
For `OCCNCCO`, the Potency result in assay [1], in assay [2], in [3], in assay [5], in [6] and in assay [7] was “inactive” throughout. The Potency entry in assay [17], in [10], in [15], in [11], in [12] and in [13] was “inactive” in each case. The Potency entry in assay [14] and in [16] was “inactive” in each case. Also, the molecule was classed as inactive in [4].
Consider `Nc1ccc(O)c(N)c1`, for which the Potency result in [1], in [2], in assay [3], in [7], in assay [17] and in [8] was “inactive” in each case. In addition, the Potency entry in assay [9], in assay [15], in assay [11] and in [12] was “inactive” throughout. For the same molecule, the outcome in assay [4] was inactive.
Consider `CC(C)=CCO`, for which the Potency entry in assay [1], in assay [2], in assay [5], in assay [6], in [7] and in [17] was “inactive” in each case. Also, the Potency entry in [8], in assay [9], in assay [10], in assay [15], in assay [11] and in assay [12] was “inactive” throughout. The Potency entry in assay [14] was “inactive”. Also, the molecule was called inactive in [4].
Consider `Nc1ccc2c(c1)C(=O)c1ccccc1C2=O`, for which the Potency entry in assay [1], in [2], in assay [5], in assay [6], in assay [17] and in assay [11] was “inactive” each time. The Potency result in [12] and in [16] was “inactive” throughout. In assay [4], the outcome was inactive. Besides, the Potency in assay [7] is 0.864 µM (active).
Consider `[Na+]`, for which the Potency result in assay [1], in [2], in [3], in assay [5], in assay [6] and in assay [7] was “inactive” throughout. Further, the Potency entry in assay [17], in assay [10], in [15], in assay [11], in [12] and in assay [16] was “inactive” throughout. For the same molecule, in assay [4], the outcome was inactive.
On to `C=C[Si](OCCOC)(OCCOC)OCCOC`, for which the Potency entry in [1], in [2], in assay [3], in [5], in assay [6] and in assay [7] was “inactive” throughout. Moreover, the Potency result in assay [17], in assay [10], in assay [15], in [11], in assay [12] and in [13] was “inactive” in each case. The Potency result in [14] and in [16] was “inactive” each time. In assay [4], the call was inactive.
